{"source": "PubChem BioAssay AID2284378", "about": "(EPA ToxCast)", "note": "Records with an inconclusive call do not appear. Active and inactive are the calls of the source. The calls were made as follows: active = hit-call score of the fitted dose curve at least 0.9, where 1 is the maximum; inconclusive = response in the unintended direction; inactive = score below 0.9."}
{"test_system": "frog Retinoid X Receptor beta (RXRb), gene 394278", "experiment": "ATG_frRXRb_EcoTox2: Attagene TRANS-FACTORIAL EcoTox-2 HepG2 Assay for frog Retinoid X Receptor beta (RXRb)", "experimental": "ATG_EcoTox2 is a cell-based, multiplexed assay created by modifying the existing Attagene TRANS-FACTORIAL system to include a panel of nuclear receptors from some or all the following species: human (Homo sapiens), african clawed frog (Xenopus laevis), rainbow trout (Oncorhynchus mykiss), japanese medaka (Oryzias latipes), and zebrafish (Danio rerio). The ECOTOX2-FACTORIAL format uses HepG2, a human liver cell line, with measurements taken at 24 hours after chemical dosing in a 24-well plate. ATG_frRXRb_EcoTox2 is one of 29 assay components calculated in the ATG_EcoTox2 assay. It is designed to make measurements of mRNA induction, a form of inducible reporter, as detected with fluorescence intensity signals by Reverse transcription polymerase chain reaction (RT-PCR) and Capillary electrophoresis technology.The assay endpoint ATG_frRXRb_EcoTox2 was analyzed in the positive analysis fitting direction relative to DMSO as the negative control and baseline of activity. Using a type of inducible reporter, measures of mRNA for gain-of-signal activity can be used to understand the reporter gene at the transcription factor-level as they relate to the gene RXRb. Furthermore, this assay endpoint can be referred to as a primary readout, because this assay has produced multiple assay endpoints where this one serves a reporter gene function. To generalize the intended target to other relatable targets, this assay endpoint is annotated to the nuclear receptor intended target family, where the subfamily is non-steroidal.\nHuman liver HepG2 cells are transiently transfected with multiple reporter transcription units (MRTUs) in 6-well plates using FuGene 6 reagent (Roche; 3 ml FuGene/1 mg DNA). The MRTU constructs are regulated by a cis-regulating element (promoter). Each RTU expresses a GAL4-UAS that regulates the transcription of a nearby target reporter gene sequence. A major difference between the CIS and TRANS system is that in CIS activities of endogenous TFs are measured, whereas the TRANS assay evaluates changes in activities of exogenous, chimeric NR-Gal4 proteins. […] At the end of 24 hour incubation, total RNA was isolated using TriZol reagent (Invitrogen). The isolated RNA is then reverse-transcribed using oligo(dT) primer and Mo-MLV reverse transcriptase (Invitrogen) with DNAse I (Ambion) treatment for 30 min. The one-tenth of the produced cDNA was amplified by PCR using Taq DNA polymerase (Invitrogen) and two reporter sequence-specific primers. The PCR products were fluorescently labeled by primer extension with 6-arboxyfluorescein (6-FAM) 5'-labeled reporter sequence-specific primer (2 min at 95 C, 20 s at 68 C and 10 min at 72 C) and these products were digested with 5U of HpaI (New England Biolabs) for 2h at 37 C. The fragments were purified using Qiaquick PCR columns (Qiagen), analyzed on an ABI 3130xL genetic analyzer (Applied Biosystems) with peak positions identified by using a set of X-rhodamine (ROX)-labeled MapMarker1000 molecular weight standards (BioVentures). The raw capillary electrophoresis data was processed using Attagraph software (Attagene)."}
{"smiles": "C[C@@H]1C[C@H]2[C@@H]3CCC4=CC(=O)C=C[C@]4(C)[C@@]3(F)[C@@H](O)C[C@]2(C)[C@@]1(O)C(=O)COP(=O)(O)O", "outcome": "inactive"}
{"smiles": "Cc1cccc(Nc2cc(Cl)nc(SCC(=O)O)n2)c1C", "AC50": "23.8 µM (active)"}
{"smiles": "CC(C)(Oc1ccc(Cl)cc1)C(=O)O", "outcome": "inactive"}
{"smiles": "CC(c1cc2ccccc2s1)N(O)C(N)=O", "note": "(centres undefined)", "outcome": "inactive"}
{"smiles": "CN(CCOc1ccc(CC2SC(=O)NC2=O)cc1)c1ccccn1", "note": "(centres undefined)", "outcome": "inactive"}
{"smiles": "Cc1ccc(C)c(OCCCC(C)(C)C(=O)O)c1", "outcome": "inactive"}
{"smiles": "C[C@]12C=CC(=O)C=C1CC[C@@H]1[C@@H]2C(=O)C[C@@]2(C)[C@H]1CC[C@]2(O)C(=O)CO", "outcome": "inactive"}
{"smiles": "CC(C)OC(=O)C(C)(C)Oc1ccc(C(=O)c2ccc(Cl)cc2)cc1", "outcome": "inactive"}
{"smiles": "C=C(c1ccc(C(=O)O)cc1)c1cc2c(cc1C)C(C)(C)CCC2(C)C", "AC50": "0.00172 µM (active)"}
